Reference: PubChem BioAssay (NCI)
This is part of a sample that, as a whole, favours compounds with a hit. Of some 83,000 tested, about 20% had one in any assay.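 Each cell line was grown in a 96-well plate and treated with one concentration of compound for 48 hours. Values below 10 were considered active.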 A number with no mark means an inactive call. Active and inactive are the calls of the source.

How the values were obtained:
Experiment in all cases: NCI-60 one-dose screen, 48 h (100 = growth as untreated, 0 = no growth, -100 = all killed)
Conditions in all cases: 10 µM unless noted
[1] = tested on: SR leukemia
[2] = tested on: RPMI-8226 leukemia
[3] = tested on: OVCAR-8 ovarian
[4] = tested on: OVCAR-5 ovarian
[5] = tested on: OVCAR-4 ovarian
[6] = tested on: SK-OV-3 ovarian
[7] = tested on: IGROV1 ovarian
[8] = tested on: OVCAR-3 ovarian
[9] = tested on: NCI/ADR-RES ovarian
[10] = tested on: HS 578T breast

S=C(S)OCN1CCOCC1
growth [1]: 65.2%
growth [2]: 100%
growth [3]: 88%
growth [4]: 97.6%
growth [5]: 56.5%
growth [6]: 98.9%
growth [7]: 56.5%
growth [8]: 118%
growth [9]: 96.2%

Cc1onc(-c2ccccc2)c1C(=O)N/N=C/c1cc(Cl)cc(Cl)c1O
growth [1]: 18.5%
growth [2]: 39.6%
growth [3]: 31.1%
growth [4]: 58.1%
growth [5]: 32.1%
growth [6]: 47.6%
growth [7]: 23.2%
growth [8]: 25.2%
growth [10]: 80%
growth [9]: 17.1%

Nc1ccc(-c2ccc(N)c(S(=O)(=O)O)c2)cc1S(=O)(=O)O
growth [1]: 153%
growth [2]: 110%
growth [3]: 116%
growth [4]: 116%
growth [5]: 108%
growth [6]: 103%
growth [7]: 120%
growth [8]: 108%
growth [9]: 114%

CN(Cc1ccccc1)c1ccc(SC#N)cc1
growth [1]: -6.68% (active)
growth [2]: 74.8%
growth [3]: 85%
growth [4]: 106%
growth [5]: 68.9%
growth [6]: 112%
growth [7]: 98.8%
growth [8]: 71.4%
growth [10]: 89.7%
growth [9]: 86.7%

CCCCOS(=O)(=O)c1ccccc1
growth [1]: 126%
growth [2]: 126%
growth [3]: 120%
growth [4]: 95.8%
growth [5]: 104%
growth [6]: 113%
growth [7]: 131%
growth [8]: 112%
growth [9]: 107%

N=C(N)Sc1cccc[n+]1[O-]
growth [1]: 4.61% (active)
growth [2]: 7.12% (active)
growth [3]: 45.6%
growth [4]: 98.2%
growth [5]: 15.7%
growth [6]: 85.3%
growth [7]: 46.5%
growth [8]: 21.7%
growth [9]: 53.5%

O=[N+]([O-])C=C(c1ccccc1)c1ccccc1
growth [1]: 22.8%
growth [2]: 64.5%
growth [3]: 92.5%
growth [4]: 83.2%
growth [5]: 79.5%
growth [6]: 78%
growth [7]: 86.5%
growth [8]: 90.1%
growth [9]: 75.5%

N=C1C=C(N)C(=O)c2ccccc21
growth [1]: 1.77% (active)
growth [2]: 5.15% (active)
growth [3]: -20.1% (active)
growth [4]: -85.8% (active)
growth [5]: -99.6% (active)
growth [6]: -87% (active)
growth [7]: -37.6% (active)
growth [8]: -87.6% (active)
growth [9]: -76.4% (active)

O=C1C(=O)c2cc([N+](=O)[O-])ccc2-c2ccccc21
growth [1]: -7.48% (active)
growth [2]: -42.1% (active)
growth [3]: -58.6% (active)
growth [4]: -79.2% (active)
growth [5]: -97.6% (active)
growth [6]: 55.7%
growth [7]: -72.5% (active)
growth [8]: -94% (active)
growth [9]: -74.2% (active)

CCCCCCCCCCCCN1C(C)=CS/C1=C\C=C\c1scc(C)[n+]1CCCCCCCCCCCC
growth [1]: -4.71% (active)
growth [2]: -11.3% (active)
growth [3]: -8.26% (active)
growth [4]: 61%
growth [5]: 34.2%
growth [6]: 50.3%
growth [7]: 42.8%
growth [8]: 31.9%
growth [9]: 68%

Cc1cc(C(=C2C=CC(=Nc3ccccc3)C=C2)c2ccc(Nc3ccccc3)cc2)ccc1N
growth [1]: 9.34% (active)
growth [2]: 4.29% (active)
growth [3]: -59.3% (active)
growth [4]: -60% (active)
growth [5]: -74.2% (active)
growth [6]: -64.8% (active)
growth [7]: -26.9% (active)
growth [8]: -93.7% (active)
growth [9]: -46.7% (active)

COc1cc(/C=C2\SC(=S)N(/C=C/c3nc4ccccc4[nH]c3=O)C2=O)cc(OC)c1OC
growth [1]: 63.6%
growth [2]: 86.2%
growth [3]: 86.4%
growth [4]: 88.3%
growth [5]: 84.5%
growth [6]: 76.3%
growth [7]: 89.8%
growth [8]: 89.4%
growth [10]: 74.4%
growth [9]: 86.6%

Clc1ccccc1C(c1ccccc1)(c1ccccc1)n1ccnc1
growth [1]: 19.2%
growth [2]: 18.7%
growth [3]: 29.1%
growth [4]: 57.8%
growth [5]: 33.2%
growth [6]: 69.3%
growth [7]: 55.5%
growth [8]: 29.3%
growth [9]: 33.1%

O=C(c1ccccc1)C(O)C(Br)(CBr)c1ccccc1 (stereo not given)
growth [1]: 59.3%
growth [2]: 73.6%
growth [3]: 93.2%
growth [4]: 99.6%
growth [5]: 90.8%
growth [6]: 114%
growth [7]: 90.9%
growth [8]: 89.7%
growth [9]: 91.6%

CCOc1ccc(C(CN2CCOCC2)C(C)=O)cc1OC (stereo not given)
growth [1]: 65.2%
growth [2]: 62.3%
growth [3]: 96.3%
growth [4]: 99.1%
growth [5]: 98.2%
growth [6]: 99.4%
growth [7]: 113%
growth [8]: 88.3%
growth [9]: 107%

O=C1C=CC(=O)N1c1cccc2c1CCCC2
growth [1]: 87.6%
growth [2]: 100%
growth [3]: 110%
growth [4]: 103%
growth [5]: 102%
growth [6]: 99.5%
growth [7]: 97.5%
growth [8]: 106%
growth [10]: 114%
growth [9]: 112%

CCCCC(C=O)(C=C=C(C)C)CC (stereo not given)
growth [1]: 108%
growth [2]: 98%
growth [3]: 98.5%
growth [4]: 98.3%
growth [5]: 96.5%
growth [6]: 98%
growth [7]: 110%
growth [8]: 107%
growth [9]: 106%

CC(C)=C1C=C2CC[C@@H]3[C@](C)(CCC[C@@]3(C)C(=O)O)[C@H]2CC1
growth [1]: 99%
growth [2]: 107%
growth [3]: 100%
growth [4]: 96.8%
growth [5]: 94.4%
growth [6]: 105%
growth [7]: 103%
growth [8]: 98.9%
growth [9]: 100%

CCC(C)(O)Cc1ccc(Cl)cc1 (stereo not given)
growth [1]: 101%
growth [2]: 105%
growth [3]: 108%
growth [4]: 111%
growth [5]: 103%
growth [6]: 103%
growth [7]: 114%
growth [8]: 114%
growth [9]: 111%

CC(C)Nc1ccc(Nc2ccc(NC(C)C)cc2)cc1
growth [1]: 26.2%
growth [2]: 17.8%
growth [3]: 51.6%
growth [4]: 96.3%
growth [5]: 49.5%
growth [6]: 53.2%
growth [7]: 50.7%
growth [8]: 31.6%
growth [9]: 95.5%

CN(C)CCSC1=Nc2ccc(Cl)cc2C(c2ccccc2Cl)N(C)C1 (stereo not given)
growth [1]: 44.1%
growth [2]: 50.7%
growth [3]: 78.8%
growth [4]: 88.4%
growth [5]: 39.4%
growth [6]: 72%
growth [7]: 41.6%
growth [8]: 59.9%
growth [9]: 66%

CC(C)(C)c1ccc(O)c(-c2ccccc2)c1
growth [1]: 57.7%
growth [2]: 97.1%
growth [3]: 107%
growth [4]: 111%
growth [5]: 127%
growth [6]: 114%
growth [7]: 108%
growth [8]: 111%
growth [9]: 106%

O=C(Nc1ccc(Cl)c(Cl)c1)Nc1ccccc1O
growth [1]: 87%
growth [2]: 18.8%
growth [3]: 67.1%
growth [4]: 98.7%
growth [5]: 67.1%
growth [6]: 89.2%
growth [7]: 72.7%
growth [8]: 79.6%
growth [10]: 106%
growth [9]: 63.8%

CCCCCCN(CCCCCC)CCCNc1nccc2ccccc12
growth [1]: -9.78% (active)
growth [2]: -22.8% (active)
growth [3]: 12%
growth [4]: 38.1%
growth [5]: 23.4%
growth [6]: 41.9%
growth [7]: 12.5%
growth [8]: -6.31% (active)
growth [9]: 19.4%

CCOc1ccc(C(C[N+](=O)[O-])Sc2ccccc2N)cc1 (stereo not given)
growth [1]: 4.9% (active)
growth [2]: 6.92% (active)
growth [3]: 53.5%
growth [4]: 81.9%
growth [5]: 83.1%
growth [6]: 72.6%
growth [7]: -34.9% (active)
growth [8]: 32.2%
growth [9]: 72.6%

CCCCCCCCCCCCCCCCCC[S+](C)CC (stereo not given)
growth [1]: 32.7%
growth [2]: 30.4%
growth [3]: 13.9%
growth [4]: 9.31% (active)
growth [5]: 7.76% (active)
growth [6]: 49.5%
growth [7]: -34.2% (active)
growth [8]: 45.1%
growth [9]: 84.7%

NC(CS/C(Cl)=C/Cl)C(=O)O (stereo not given)
growth [1]: 96%
growth [2]: 36.2%
growth [3]: 64.6%
growth [4]: 99.8%
growth [5]: 101%
growth [6]: 94%
growth [7]: 96.4%
growth [8]: 102%
growth [9]: 86.2%

CCCCCCCCc1cc(Cl)c(O)c(Cl)c1
growth [1]: 83.1%
growth [2]: 98.3%
growth [3]: 103%
growth [4]: 101%
growth [5]: 115%
growth [6]: 101%
growth [7]: 133%
growth [8]: 101%
growth [10]: 98.7%
growth [9]: 103%

CN1CCC(c2ccccc2)(c2ccccc2)C(=O)C1
growth [1]: 78.2%
growth [2]: 41.7%
growth [3]: 95.9%
growth [4]: 86.8%
growth [5]: 57%
growth [6]: 103%
growth [7]: 89.8%
growth [8]: 68.7%
growth [9]: 73.9%

CC(/C=N/NC(N)=S)Cc1ccc(C(C)C)cc1 (stereo not given)
growth [1]: 135%
growth [2]: 104%
growth [3]: 79.3%
growth [4]: 86.6%
growth [5]: 29.8%
growth [6]: 85.8%
growth [7]: 25.7%
growth [8]: 77.7%
growth [10]: 71.7%
growth [9]: 64.4%

O=C1C(=O)c2cccnc2-c2ncccc21
growth [1]: -45.5% (active)
growth [2]: -29.7% (active)
growth [3]: -33% (active)
growth [4]: -57.6% (active)
growth [5]: -100% (active)
growth [6]: -32.8% (active)
growth [7]: -53.8% (active)
growth [8]: -100% (active)
growth [9]: -96.3% (active)

Oc1ccc(Br)cc1Sc1cc(Br)ccc1O
growth [1]: 41.4%
growth [2]: 4.14% (active)
growth [3]: 51.4%
growth [4]: 105%
growth [5]: 37.3%
growth [6]: 98.3%
growth [7]: 81.5%
growth [8]: 28.9%
growth [9]: 31.4%
